The values below come from PubChem BioAssay.

Values without a mark were called inactive. For part of these data: Measured potencies and affinities stand elsewhere. Activity calls are given as the source filed them. Unless noted, the rule behind the calls is not given here.

A word on the inhibition: it is the relative decrease from the control value, in per cent.

Assay [1] in a line: antimalarial activity against Dd2 strain (AID 2302;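 active = growth inhibition above 50% at the single 2 µM test dose, taken to imply half-maximal potency below 2 µM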;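 note: 0% = DMSO untreated growth and 100% = chloroquine plus artemisinin killed control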). The note with it: P. falciparum Dd2 in RBCs, LDH growth readout, 72 h; at 2 µM; hits give high values.
Assay [2] in a line: human hepatoma cell viability loss – ATP luminescence, cytotoxicity control for P. falciparum antimalarial project, primary screen (AID 2303;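 active = inhibition above 50%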;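 note: 0% = DMSO wells and 100% = digitonin-killed cells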). The note with it: HepG2 viability, 24-48 h, at 10 µM, hits give high values.
The target in assay [3] is L-lactate dehydrogenase (Plasmodium falciparum (isolate CDC / Honduras)) (UniProt Q27743). Description: PfLDH activity inhibition – cell lysate, 3D7 strain, counter-screen for P. falciparum growth inhibition project (AID 2304).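 Note: 0% = vehicle and 100% = reference inhibitor.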 The note with it: P. falciparum 3D7 crude extract, LDH APAD/NBT absorbance; at 2 µM; hits give high values. (A counterscreen serves to expose hits that act by an unwanted route or on another target.)

Assay [4] is described as follows: inhibition of 3D7 malaria parasite growth – strain 3D7 (AID 2306).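 Note: 0% = DMSO wells and 100% = chloroquine plus artemisinin control wells.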 The note with it: P. falciparum 3D7 erythrocytic growth, LDH absorbance, 72 h; at 2 µM; hits give high values.
Assay [5] addresses Calcium-dependent protein kinase 1 (Plasmodium falciparum (isolate 3D7)) (UniProt P62344). Description: PfCDPK1 kinase inhibitors, biochemical, TCAMS library (AID 1159585; cut-off not given, nearly all actives have IC50 up to about 0.98 µM;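 note: inhibitors leave more ATP so luminescence rises with inhibition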). The note with it: recombinant PfCDPK1, Kinase-Glo ATP depletion luminescence. For orientation: Kinase-Glo measures the ATP left after a reaction by luminescence.
Assay [6] addresses Plasmodium falciparum protein kinase 6 (PK6, PF3D7_1337100) (UniProt Q8IDW1). The assay is described as follows: PfPK6 kinase inhibitors, biochemical, TCAMS library (AID 1159586). The note with it: recombinant PfPK6, Kinase-Glo ATP depletion luminescence.
The target in assay [7] is Protein kinase 7 (PK7), Plasmodium falciparum 3D7 (PF3D7_0213400) (UniProt Q7YTF7). Description: inhibition of Plasmodium PK7 catalytic activity – biochemical, TCAMS antimalarial set, Kinase-Glo luminescence (AID 1159587). The note with it: recombinant PfPK7, Kinase-Glo ATP depletion luminescence.
Assay [8] addresses Calcium-dependent protein kinase 4 (Plasmodium falciparum (isolate 3D7)) (UniProt Q8IBS5). Description: PfCDPK4 kinase inhibitors, biochemical, TCAMS library (AID 1159588; cut-off not given, nearly all actives have IC50 up to about 0.91 µM). The note with it: recombinant PfCDPK4, Kinase-Glo ATP depletion luminescence.

Sequence of Plasmodium falciparum protein kinase 6 (PK6, PF3D7_1337100) (Q8IDW1 1-305): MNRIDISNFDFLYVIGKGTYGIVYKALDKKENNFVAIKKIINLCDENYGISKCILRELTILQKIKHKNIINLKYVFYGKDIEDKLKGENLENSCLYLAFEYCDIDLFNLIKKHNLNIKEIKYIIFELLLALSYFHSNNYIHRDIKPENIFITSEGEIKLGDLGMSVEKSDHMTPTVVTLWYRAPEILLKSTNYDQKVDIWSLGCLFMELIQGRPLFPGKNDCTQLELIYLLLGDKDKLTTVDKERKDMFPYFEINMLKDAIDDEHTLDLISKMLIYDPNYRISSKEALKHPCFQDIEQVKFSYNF
Sequence of Protein kinase 7 (PK7), Plasmodium falciparum 3D7 (PF3D7_0213400) (Q7YTF7 1-343): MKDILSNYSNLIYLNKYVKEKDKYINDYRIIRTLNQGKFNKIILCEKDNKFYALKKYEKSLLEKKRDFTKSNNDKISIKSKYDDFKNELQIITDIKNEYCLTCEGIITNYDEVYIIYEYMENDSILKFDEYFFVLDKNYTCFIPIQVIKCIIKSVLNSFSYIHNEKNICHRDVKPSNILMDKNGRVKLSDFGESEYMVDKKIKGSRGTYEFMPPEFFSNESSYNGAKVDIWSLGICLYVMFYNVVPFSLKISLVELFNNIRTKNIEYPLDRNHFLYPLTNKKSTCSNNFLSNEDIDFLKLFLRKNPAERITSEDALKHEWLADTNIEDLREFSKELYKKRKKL
Sequence of Calcium-dependent protein kinase 1 (Plasmodium falciparum (isolate 3D7)) (P62344 whole entry, looked up): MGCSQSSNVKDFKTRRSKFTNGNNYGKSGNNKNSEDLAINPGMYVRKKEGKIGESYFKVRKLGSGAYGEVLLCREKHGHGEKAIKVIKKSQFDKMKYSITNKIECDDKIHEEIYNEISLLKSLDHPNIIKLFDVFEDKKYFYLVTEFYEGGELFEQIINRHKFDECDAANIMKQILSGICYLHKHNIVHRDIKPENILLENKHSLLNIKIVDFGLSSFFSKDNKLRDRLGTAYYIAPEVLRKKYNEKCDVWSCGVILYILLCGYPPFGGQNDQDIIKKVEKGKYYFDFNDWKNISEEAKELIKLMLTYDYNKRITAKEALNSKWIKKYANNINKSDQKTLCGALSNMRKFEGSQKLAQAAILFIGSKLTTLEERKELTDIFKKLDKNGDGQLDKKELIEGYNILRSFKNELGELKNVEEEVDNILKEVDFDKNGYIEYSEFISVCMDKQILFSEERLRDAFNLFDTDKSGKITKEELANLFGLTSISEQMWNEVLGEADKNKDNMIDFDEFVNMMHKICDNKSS
Sequence of L-lactate dehydrogenase (Plasmodium falciparum (isolate CDC / Honduras)) (Q27743 whole entry, looked up): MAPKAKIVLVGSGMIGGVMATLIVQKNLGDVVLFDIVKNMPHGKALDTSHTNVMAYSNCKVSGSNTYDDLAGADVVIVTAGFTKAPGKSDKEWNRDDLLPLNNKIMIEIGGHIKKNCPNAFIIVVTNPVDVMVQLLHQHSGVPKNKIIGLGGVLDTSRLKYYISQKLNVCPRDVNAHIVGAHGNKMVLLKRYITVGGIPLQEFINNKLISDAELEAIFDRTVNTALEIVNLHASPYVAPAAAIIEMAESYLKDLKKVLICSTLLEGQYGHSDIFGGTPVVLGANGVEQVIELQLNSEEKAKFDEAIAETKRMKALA
Sequence of Calcium-dependent protein kinase 4 (Plasmodium falciparum (isolate 3D7)) (Q8IBS5 whole entry, looked up): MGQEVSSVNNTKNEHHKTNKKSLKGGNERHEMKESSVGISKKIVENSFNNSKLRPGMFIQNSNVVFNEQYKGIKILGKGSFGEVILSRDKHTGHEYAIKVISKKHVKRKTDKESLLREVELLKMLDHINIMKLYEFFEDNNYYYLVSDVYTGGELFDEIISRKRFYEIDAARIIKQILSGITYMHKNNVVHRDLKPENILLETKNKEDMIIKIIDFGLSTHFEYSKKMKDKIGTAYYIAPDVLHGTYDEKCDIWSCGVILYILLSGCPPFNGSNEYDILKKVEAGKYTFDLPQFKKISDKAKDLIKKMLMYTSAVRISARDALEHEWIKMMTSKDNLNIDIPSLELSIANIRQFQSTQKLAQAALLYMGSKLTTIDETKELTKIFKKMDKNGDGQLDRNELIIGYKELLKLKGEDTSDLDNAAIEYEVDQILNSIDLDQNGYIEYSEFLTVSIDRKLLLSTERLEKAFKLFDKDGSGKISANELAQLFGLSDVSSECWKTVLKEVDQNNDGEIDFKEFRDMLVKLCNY

Turning to `CN1CCCC1CCCOC(=O)c1ccc(N)cc1` (configuration not stated), the growth inhibition is 2% in assay [1] and 101% (active) in assay [4]. Moreover, the inhibition in assay [2] is 8%; in assay [3] it was -2%. Moreover, the result in assay [5], in assay [6], in assay [7] and in assay [8] was inactive.
As to `Cc1cccc2[nH]c(-c3ccc(-c4ccc(CNCc5cccc(N)c5)cc4)cc3)nc12`, the growth inhibition in assay [1] is 84% (active); in assay [4], 102% (active). The inhibition in assay [2] is 12%; in assay [3] it was -9%. In addition, the outcome in assay [5], in assay [6], in assay [7] and in assay [8] was inactive.
On to `NC(=NCCCCCCCCN=C(N)Nc1ccc(Cl)cc1)Nc1ccc(Cl)cc1`, for which the values for the growth inhibition in assay [1] and in assay [4] were 89% (active) and 93% (active), respectively. Besides, the inhibition was 10% in assay [2] and -5% in assay [3]. Also, the result in assay [5], in assay [6], in assay [7] and in assay [8] was inactive.
Turning to `CCc1ccc(CN2CCC(CNC(=O)c3cc(-c4cccc(F)c4)cs3)C2)cc1` (configuration not stated), the growth inhibition in assay [1] was 4%; in assay [4] it was 84% (active). Further, the inhibition in assay [2] was 23%; in assay [3] it was 2%. Moreover, the result in assay [5], in assay [6], in assay [7] and in assay [8] was inactive.
For the molecule `Fc1ccc2nc(-c3ccc(-c4ccc(CN5CCCCC5)cc4)s3)[nH]c2c1`, the growth inhibition in assay [1] is 100% (active); in assay [4], 92% (active). Further, the inhibition in assay [2] was 42%; in assay [3], -2%. Further, the outcome in assay [5], in assay [6], in assay [7] and in assay [8] was inactive.
On to `Cc1cc(Cl)ccc1N(Cc1ccccc1)c1ccnc(Cl)n1`, for which the growth inhibition in assay [1] was 98% (active); in assay [4], 97% (active). For the same molecule, the inhibition in assay [2] was 16%; in assay [3] it was 2%. For the same molecule, the result in assay [5], in assay [6], in assay [7] and in assay [8] was inactive.
With `Cc1c(N)ccc2[nH]c(-c3ccc(N)cc3)nc12`, the growth inhibition in assay [1] was 40%; in assay [4], 97% (active). In addition, the inhibition in assay [2] and in assay [3] was 0% throughout. The result in assay [5], in assay [6], in assay [7] and in assay [8] was inactive.
As for `COc1ccc2ccccc2c1CCCCN1CCN(CC(c2ccc(F)cc2)N2CCN(C3CCCC3)CC2)CC1` (configuration not stated), the results for the growth inhibition in assay [1] and in assay [4] were 51% (active) and 88% (active), respectively. Moreover, the inhibition in assay [2] is 88% (active); in assay [3] it was 6%. The result in assay [5], in assay [6], in assay [7] and in assay [8] was inactive.
`Cc1ccc(Nc2nc(NN=Cc3ccccc3[N+](=O)[O-])nc(Nc3ccc([N+](=O)[O-])cc3)n2)cc1C`: the growth inhibition in assay [1] was 81% (active); in assay [4], 101% (active). Besides, the inhibition in assay [2] is 4%; in assay [3], 5%. Besides, the result in assay [5], in assay [6], in assay [7] and in assay [8] was inactive.
Regarding `O=C(C=Cc1ccc(Cl)c(Cl)c1)NCCCCCN1CCC(CCNS(=O)(=O)c2ccc(F)cc2)CC1`, the figures for the growth inhibition in assay [1] and in assay [4] were -5% and 88% (active), respectively. The inhibition is 36% in assay [2] and 2% in assay [3]. Also, the outcome in assay [5], in assay [6], in assay [7] and in assay [8] was inactive.
On to `CCCCN(CCCC)CCNC(=O)c1cccc(NC(=O)N2CCc3cc(SC)c(C(F)(F)F)cc32)c1`, for which the growth inhibition in assay [1] was 32%; in assay [4] it was 96% (active). Moreover, the inhibition was 15% in assay [2] and -1% in assay [3]. Moreover, the result in assay [5], in assay [6], in assay [7] and in assay [8] was inactive.
As for `Cc1[nH]c(C)c(-c2ccc(CCc3ccc(F)cc3F)cc2)c(=O)c1Br`, the growth inhibition is 98% (active) in assay [1] and 97% (active) in assay [4]. Also, the figures for the inhibition in assay [2] and in assay [3] were -5% and -3%, respectively. Moreover, the result in assay [5], in assay [6], in assay [7] and in assay [8] was inactive.
`CCCC(=O)Nc1ccc(OCCCN(Cc2ccccc2OC(F)(F)F)c2ccc(C#N)c(C(F)(F)F)c2)cc1`: the values for the growth inhibition in assay [1] and in assay [4] were 95% (active) and 94% (active), respectively. Moreover, the inhibition in assay [2] is 0%; in assay [3], -2%. Moreover, the outcome in assay [5], in assay [6], in assay [7] and in assay [8] was inactive.
For `N=C(N)c1ccc(NN=Cc2ccc(Oc3ccc(C(=N)N)cc3)cc2)cc1`, the growth inhibition is 100% (active) in assay [1] and 99% (active) in assay [4]. Besides, the inhibition in assay [2] is 18%; in assay [3], 0%. Also, the result in assay [5], in assay [6], in assay [7] and in assay [8] was inactive.
As for `COc1ccc(CCNC(=O)c2cnc3c(c2)nc(-c2cnc(-c4ccccc4)[nH]2)n3CCc2cnc[nH]2)cc1`, the growth inhibition in assay [1] was 70% (active); in assay [4], 96% (active). Also, the inhibition in assay [2] is 16%; in assay [3] it was 1%. For the same molecule, the result in assay [5], in assay [6], in assay [7] and in assay [8] was inactive.
For `CC(C)Oc1cc2c(cc1NS(=O)(=O)c1ccc(-c3ccc(Cl)cc3)cc1)CCN(C)CC2`, the figures for the growth inhibition in assay [1] and in assay [4] were 65% (active) and 99% (active), respectively. For the same molecule, the inhibition was 100% (active) in assay [2] and -3% in assay [3]. Further, the outcome in assay [5], in assay [6], in assay [7] and in assay [8] was inactive.
In the case of `COc1ccc(CSC2CCCCC23NC(=S)NC3=S)cc1` (configuration not stated), the growth inhibition in assay [1] was -3%; in assay [4], 97% (active). Further, the inhibition was -5% in assay [2] and -1% in assay [3]. For the same molecule, the outcome in assay [5], in assay [6], in assay [7] and in assay [8] was inactive.
As to `CN1CCN(CC(=O)Nc2ccc(-c3cccc(-c4nc5ccc(F)cc5[nH]4)c3)cc2)CC1`, the growth inhibition in assay [1] and in assay [4] was 100% (active) each time. Further, the inhibition in assay [2] was 18%; in assay [3], 3%. The outcome in assay [5], in assay [6], in assay [7] and in assay [8] was inactive.
`Cc1oc(-c2ccccc2)nc1CCOc1ccc(C[C@H](Nc2ccccc2C(=O)c2ccccc2)C(=O)NCc2ccccn2)cc1`: the growth inhibition is 54% (active) in assay [1] and 88% (active) in assay [4]. Also, the inhibition is -2% in assay [2] and -1% in assay [3]. Besides, the result in assay [5], in assay [6], in assay [7] and in assay [8] was inactive.
Regarding `CCCCCN1CCC(NC(=O)c2ccc(C(=O)Nc3ccc(C(C)C)cc3)cc2)CC1`, the growth inhibition in assay [1] was 9%; in assay [4], 98% (active). Besides, the inhibition was 41% in assay [2] and -4% in assay [3]. Further, the result in assay [5], in assay [6], in assay [7] and in assay [8] was inactive.
For the molecule `COc1ccc(S(=O)(=O)N2CCC3(CC2)OCC(=O)NC3c2ccc(Cl)c(Cl)c2)cc1` (configuration not stated), the growth inhibition in assay [1] is 44%; in assay [4], 91% (active). Moreover, the inhibition was -4% in assay [2] and -2% in assay [3]. Further, the result in assay [5], in assay [6], in assay [7] and in assay [8] was inactive.
Consider `COc1ccc2nccc([C@@H](O)CN3CCC(NC(=O)/C=C/c4cc(F)cc(Br)c4)CC3)c2c1`, for which the growth inhibition was 50% (active) in assay [1] and 95% (active) in assay [4]. The figures for the inhibition in assay [2] and in assay [3] were 24% and 7%, respectively. The result in assay [5], in assay [6], in assay [7] and in assay [8] was inactive.
For `Cc1cc(C(=O)Nc2ccc3c(c2)CCN3C2CCN(Cc3cccc4cc[nH]c34)C2)no1` (configuration not stated), the results for the growth inhibition in assay [1] and in assay [4] were 96% (active) and 97% (active), respectively. The results for the inhibition in assay [2] and in assay [3] were -1% and 1%, respectively. The outcome in assay [5], in assay [6], in assay [7] and in assay [8] was inactive.
Turning to `Cc1[nH]c(C)c(-c2ccc(C#Cc3ccc(F)cc3F)cc2)c(=O)c1Br`, the growth inhibition is 98% (active) in assay [1] and 97% (active) in assay [4]. For the same molecule, the inhibition in assay [2] is 11%; in assay [3] it was -1%. Moreover, the outcome in assay [5], in assay [6], in assay [7] and in assay [8] was inactive.
